# Inconclusive results are not listed. A call without a number means that no potency is given here. The source holds several records for some structures; these can differ, active in one and inactive in another. Activity calls are given as the source filed them. Calls come from the whole dose curve; as a rule, active = well fitted activation curve with a large enough effect in the signal ratio in the repeat runs (not every such curve was filed as active); inconclusive = weak or mixed curves; inactive = flat fitted curve, though single readings scatter; the % refers to the signal ratio.
# Experiment: qHTS assay to identify small molecule agonists of H2AX (AID 1224845); note: potency is the fitted concentration of half-maximal effect
# Settings: CHO-K1 phospho-H2AX Ser139 HTRF, 3 h; series mostly up to 154 µM
# Procedure, shortened: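 Phospho-H2AX Ser139 measured by HTRF (ex 320 nm; em 665 and 620 nm) after 24 hr antibody incubation. Compounds, 15 concentrations, 0.76% DMSO, were applied to CHO-K1 cells for 3hr at 37C before lysis.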
row,Structure (SMILES),Potency
1,O=C(O)c1cc(=O)[nH]c(=O)[nH]1,inactive
2,COc1cc([C@H]2Oc3cc([C@H]4Oc5cc(O)cc(O)c5C(=O)[C@@H]4O)ccc3O[C@@H]2CO)ccc1O,inactive
3,CC1=CC(C)(C)Nc2ccccc21,inactive
4,COCCOCCOCCO,inactive
5,O=C1CCc2ccccc2O1,inactive
6,O=[Se](O)O,inactive
7,FC(F)(F)C(Cl)Br (stereo not drawn),inactive
8,C=CCOC(=O)C(=C)C,inactive
9,C=CC(=O)OCCCC,inactive
10,C[C@]12C=CC(=O)C=C1CC[C@H]1[C@@H]3C[C@@H](O)[C@](O)(C(=O)CO)[C@@]3(C)C[C@H](O)[C@@]12F,inactive
11,O=C(O)c1ccc(O)cc1,inactive
12,CC(=O)Oc1ccc(C(c2ccc(OC(C)=O)cc2)c2ccccn2)cc1,inactive
13,CCO[Si](CCCNC(N)=O)(OCC)OCC,inactive
14,CCCCCC=O,inactive
15,IC(I)I,inactive
16,CN1CCOCC1,inactive
17,COC(=O)C(C)Oc1ccc(Oc2ncc(C(F)(F)F)cc2Cl)cc1 (stereo not drawn),inactive
18,OCCNCCO,inactive
19,NCCOCCO,inactive
20,Cc1ccc(C(C)(C)C)c(O)c1,inactive

row,Structure (SMILES),Potency
1,CC(C)=CCO,inactive
2,CC(=O)Oc1c(C)c(C)c2c(c1C)CC[C@@](C)(CCC[C@H](C)CCC[C@H](C)CCCC(C)C)O2,inactive
3,Oc1c(Cl)ccc(Cl)c1Cl,inactive
4,O=C(O)CCCCCCCCCCCC(=O)O,111 µM (active) and inactive
5,c1ccc2c(c1)ccc1ncccc12,inactive
6,CCC(=O)O[C@H]1[C@H](O[C@@H]2[C@@H](C)[C@H](O[C@H]3C[C@@](C)(OC)[C@@H](O)[C@H](C)O3)[C@@H](C)C(=O)O[C@H](CC)[C@@](C)(O)[C@H](O)[C@@H](C)C(=O)[C@H](C)C[C@@]2(C)O)O[C@H](C)C[C@@H]1N(C)C,inactive
7,c1ccc2c(c1)[nH]c1ccccc12,inactive
8,OC[C@@H](O)[C@@H](O[C@@H]1O[C@H](CO)[C@H](O)[C@H](O)[C@H]1O)[C@H](O)[C@@H](O)CO,inactive
9,C=C1C[C@H]2[C@@H]3C=C(C)C4=CC(=O)CC[C@]4(C)[C@H]3CC[C@]2(C)[C@@]1(OC(C)=O)C(C)=O,inactive
10,Cc1ccc([N+](=O)[O-])c(C)c1,4.5 µM (active) and inactive
11,O=C1OC2(c3ccccc31)c1cc(I)c(O)c(I)c1Oc1c2cc(I)c(O)c1I,51.1 µM (active)
12,CC(=O)[C@H]1CC[C@H]2[C@@H]3CC=C4C[C@@H](O)CC[C@]4(C)[C@H]3CC[C@]12C,inactive
13,O=S1(=O)CCCO1,inactive
14,CN(C)C,inactive
15,ClC/C=C/CCl,inactive
16,[O-]/[N+](=N\O)c1ccccc1,inactive
17,CCCCCC1C(=O)CCC1CC(=O)OC (stereo not drawn),inactive
18,Cc1ccc(S(=O)(=O)NCl)cc1,inactive
19,CCCCCCCCCCCCCO,inactive

# Experiment: qHTS assay to identify small molecule agonists of the hypoxia (HIF-1) signaling pathway (AID 1224846)
# Settings: HRE-bla ME-180 cells, beta-lactamase ratio, 17 h; series mostly up to 76.8 µM
# Procedure, shortened: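 In ME-180 cells bearing an HRE-bla construct, 17 h treatment with DMSO-dissolved compounds at 37C was followed by CCF4-AM loading to quantify reporter induction.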
row,Structure (SMILES),outcome
1,O=C(O)c1cc(=O)[nH]c(=O)[nH]1,inactive
2,COc1cc([C@H]2Oc3cc([C@H]4Oc5cc(O)cc(O)c5C(=O)[C@@H]4O)ccc3O[C@@H]2CO)ccc1O,inactive
3,CC1=CC(C)(C)Nc2ccccc21,inactive
4,COCCOCCOCCO,inactive
5,O=C1CCc2ccccc2O1,inactive
6,O=[Se](O)O,inactive
7,FC(F)(F)C(Cl)Br (stereo not drawn),inactive
8,C=CCOC(=O)C(=C)C,inactive
9,C=CC(=O)OCCCC,inactive
10,C[C@]12C=CC(=O)C=C1CC[C@H]1[C@@H]3C[C@@H](O)[C@](O)(C(=O)CO)[C@@]3(C)C[C@H](O)[C@@]12F,inactive
11,O=C(O)c1ccc(O)cc1,inactive
12,CC(=O)Oc1ccc(C(c2ccc(OC(C)=O)cc2)c2ccccn2)cc1,inactive
13,CCO[Si](CCCNC(N)=O)(OCC)OCC,inactive
14,CCCCCC=O,inactive
15,IC(I)I,inactive
16,CN1CCOCC1,inactive
17,COC(=O)C(C)Oc1ccc(Oc2ncc(C(F)(F)F)cc2Cl)cc1 (stereo not drawn),inactive
18,OCCNCCO,inactive
19,NCCOCCO,inactive
20,Cc1ccc(C(C)(C)C)c(O)c1,inactive

row,Structure (SMILES),outcome
1,CC(C)=CCO,inactive
2,CC(=O)Oc1c(C)c(C)c2c(c1C)CC[C@@](C)(CCC[C@H](C)CCC[C@H](C)CCCC(C)C)O2,inactive
3,Oc1c(Cl)ccc(Cl)c1Cl,inactive
4,O=C(O)CCCCCCCCCCCC(=O)O,inactive
5,c1ccc2c(c1)ccc1ncccc12,inactive
6,CCC(=O)O[C@H]1[C@H](O[C@@H]2[C@@H](C)[C@H](O[C@H]3C[C@@](C)(OC)[C@@H](O)[C@H](C)O3)[C@@H](C)C(=O)O[C@H](CC)[C@@](C)(O)[C@H](O)[C@@H](C)C(=O)[C@H](C)C[C@@]2(C)O)O[C@H](C)C[C@@H]1N(C)C,inactive
7,c1ccc2c(c1)[nH]c1ccccc12,inactive
8,OC[C@@H](O)[C@@H](O[C@@H]1O[C@H](CO)[C@H](O)[C@H](O)[C@H]1O)[C@H](O)[C@@H](O)CO,inactive
9,C=C1C[C@H]2[C@@H]3C=C(C)C4=CC(=O)CC[C@]4(C)[C@H]3CC[C@]2(C)[C@@]1(OC(C)=O)C(C)=O,inactive
10,Cc1ccc([N+](=O)[O-])c(C)c1,inactive
11,O=C1OC2(c3ccccc31)c1cc(I)c(O)c(I)c1Oc1c2cc(I)c(O)c1I,inactive
12,CC(=O)[C@H]1CC[C@H]2[C@@H]3CC=C4C[C@@H](O)CC[C@]4(C)[C@H]3CC[C@]12C,inactive
13,O=S1(=O)CCCO1,inactive
14,CN(C)C,inactive
15,ClC/C=C/CCl,inactive
16,[O-]/[N+](=N\O)c1ccccc1,inactive
17,CCCCCC1C(=O)CCC1CC(=O)OC (stereo not drawn),inactive
18,Cc1ccc(S(=O)(=O)NCl)cc1,inactive
19,CCCCCCCCCCCCCO,inactive

# Source: PubChem BioAssay (Tox21)
